Records with an inconclusive call do not appear. Where a call stands in place of a potency, no number is given. The source made the active and inactive calls. Calls come from the whole dose curve; as a rule, active = well fitted curve in the direction sought with a large enough effect; inconclusive = small, poorly fitted or top-dose-only effect, or another doubt; inactive = no such curve, though single readings can be large; an effect the other way counts as inactive or inconclusive.

Sequence of Metallo-beta-lactamase type 2 (Klebsiella pneumoniae) (C7C422 whole entry, looked up): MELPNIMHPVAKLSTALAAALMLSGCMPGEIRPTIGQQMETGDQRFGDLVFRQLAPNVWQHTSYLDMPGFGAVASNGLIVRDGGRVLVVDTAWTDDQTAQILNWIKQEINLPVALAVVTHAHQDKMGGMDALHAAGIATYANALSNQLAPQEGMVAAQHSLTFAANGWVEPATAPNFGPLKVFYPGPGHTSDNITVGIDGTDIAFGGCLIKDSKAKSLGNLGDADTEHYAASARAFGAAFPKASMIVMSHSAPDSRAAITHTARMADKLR

System in one test: not listed separately
The test is described as follows: HepG2 viability counterscreen (readout 2: ATP content) against the NCATS DSHEA and TCM libraries (AID 1794840).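 Note: HepG2 cells exposed to substances for about 24 h.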 The note with it: ATP content luminescence; series mostly up to 27.3 µM. The method, boiled down:
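Readout 1: cellular protease activity, GF-AFC substrate (25 uM final, 30 min, fluorescence 380/510 nm). Readout 2: ATP content by CellTiter-Glo luminescence after 30 min at RT. Both follow ~24 h exposure of HepG2 cells (1,000/well) to substances.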
Background: Counterscreens check selectivity or assay interference.
Take `CC1=C(C/C=C(\C)CCC[C@H](C)CCC[C@H](C)CCCC(C)C)C(=O)c2ccccc2C1=O`: the outcome was inactive. On to `O=C1O[C@H]([C@@H](O)CO)C(O)=C1O`, for which the outcome was inactive. The same measure, in the same setting: the same measure for `CC12CCC(CC1)C(C)(C)O2`: “inactive”.

The target of the next test is Metallo-beta-lactamase type 2 (Klebsiella pneumoniae) (UniProt C7C422). In words: qHTS to identify inhibitors of the New Delhi Metallo-beta-lactamase (NDM): assay validation screen against the NCATS LOPAC Collection (AID 1794843).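 Note: nitrocefin turnover by NDM-1 measured as 485 nm absorbance at plateau.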 The note with it: NDM-1 enzyme, nitrocefin hydrolysis, absorbance 485 nm; series mostly up to 38.4 µM. The method, boiled down:
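Enzyme 2 nM final, 50 mM HEPES pH 7.0, 1 uM ZnSO4, 0.01% Tween20; cpds in DMSO, preincub w/ enzyme; + nitrocefin (50 uM stock); A485 at plateau; no-enzyme column as blank.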
Regarding `CC(C)NC[C@H](O)c1ccc(O)c(O)c1`, the molecule was called inactive.

As to `CNCCC(Oc1ccc(C(F)(F)F)cc1)c1ccccc1` (stereo not given), the outcome was inactive. As for `NC1[C@H]2CN(c3nc4c(cc3F)c(=O)c(C(=O)O)cn4-c3ccc(F)cc3F)C[C@@H]12` (stereo not given in full), the outcome was inactive. In the case of `CSc1ccc2c(c1)N(CCC1CCCCN1C)c1ccccc1S2` (stereo not given), the call was inactive.

In the case of `CCCn1cnc2c1c(=O)n(CCCCC(C)=O)c(=O)n2C`, the molecule was classed as inactive. For `CCN(CC)CCNC(=O)c1c(C)[nH]c(/C=C2\C(=O)Nc3ccc(F)cc32)c1C`, the call was inactive. Turning to `COC(=O)C1=C(C)NC(C)=C(C(=O)OC)C1c1ccccc1[N+](=O)[O-]`, the outcome was inactive.

Turning to `CC1=C(/C=C/C(C)=C/C=C/C(C)=C/C(=O)O)C(C)(C)CCC1`, the result was inactive. With `CC(CN(C)C)CN1c2ccccc2CCc2ccccc21` (stereo not given), the result was inactive. On to `CN(C)CCC=C1c2ccccc2CCc2ccccc21`, for which the outcome was inactive. As to `CC(=O)c1ccc2c(c1)N(CCCN(C)C)c1ccccc1S2`, the molecule was classed as inactive. For `CC1=C(CC(=O)O)c2cc(F)ccc2/C1=C\c1ccc(S(C)(=O)=O)cc1`, the molecule was classed as inactive. On to `OCCN1CCN(CCCN2c3ccccc3Sc3ccc(Cl)cc32)CC1`, for which the result was inactive.

Take `CN(C)CCOC(C)(c1ccccc1)c1ccccn1` (stereo not given): the molecule was classed as inactive. As to `C[C@H](NC(CCc1ccccc1)C(=O)O)C(=O)N1CCC[C@H]1C(=O)O` (stereo not given in full), the molecule was called inactive. The same measure, in the same setting: under `Nc1ncnc2c1ncn2[C@@H]1O[C@H](CO)[C@@H](O)[C@H]1O` stands “inactive”. On the same count and under the same terms, under `CC1=C(CC(=O)O)c2cc(F)ccc2/C1=C\c1ccc(S(C)=O)cc1` (stereo not given) stands “inactive”. In the case of `CNCC(O)c1ccc(O)c(O)c1` (stereo not given), the outcome was inactive. Consider `O=C1NC(=O)[C@@]2(CCOc3ccc(F)cc32)N1`, for which the outcome was inactive.

Take `C[C@H]1O[C@@H](n2cc(F)c(=O)[nH]c2=O)[C@H](O)[C@@H]1O`: the molecule was classed as inactive.

Consider `Nc1cc(=O)[nH]c(N)n1`, for which the call was inactive. For the molecule `N=c1c[n+](N2CCOCC2)[n-]o1`, the outcome was inactive.

For `C=Cc1c(C)c2cc3[nH]c(cc4nc(cc5nc(cc1[nH]2)C(C)=C5CCC(=O)O)C(CCC(=O)O)=C4C)c(C)c3C=C`, the molecule was classed as inactive.

In the case of `O=C1N=C(O)CN1/N=C/c1ccc(-c2ccc([N+](=O)[O-])cc2)o1`, the outcome was inactive. For `CCN(CC)CCOC(=O)C1(C2CCCCC2)CCCCC1`, the call was inactive.

On to `CC(C)C(=O)c1c(C(C)C)nn2ccccc12`, for which the result was inactive. On the same count and under the same terms, the same measure for `CNCCCC1c2ccccc2C=Cc2ccccc21`: “inactive”. Turning to `C[C@]12C[C@H](O)[C@H]3[C@@H](CCC4=CC(=O)CC[C@@]43C)[C@@H]1CC[C@@H]2C(=O)CO`, the call was inactive. On the same count and under the same terms, the same measure for `CSc1ccc2c(c1)C(N1CCN(C)CC1)Cc1ccccc1S2` (stereo not given): “inactive”. Consider `C[C@](N)(Cc1ccc(O)cc1)C(=O)O`, for which the outcome was inactive.

The target of the next test is Glutathione peroxidase 1 (Homo sapiens) (UniProt P07203). In words: Primary qHTS Assay for Inhibitors of Recombinant Selenoprotein Glutathione Peroxidase 1 (GPX1) (AID 1845191). Note: nearly all actives have a fitted effect of over 65% in size. Conditions: recombinant GPX1, GR-coupled NADPH fluorescence, 15 min; series mostly up to 48.8 µM. The essentials: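 Recombinant GPX1 (10 nM final) was preincubated with compound for 30 min at room temperature, then reacted with 1 mM GSH, 0.5 mM CHP, 0.5 mM NADPH and 100 nM glutathione reductase; NADPH fluorescence (340/450 nm) was read at 0 and 15 min.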
Sequence of Glutathione peroxidase 1 (Homo sapiens) (P07203 whole entry, looked up): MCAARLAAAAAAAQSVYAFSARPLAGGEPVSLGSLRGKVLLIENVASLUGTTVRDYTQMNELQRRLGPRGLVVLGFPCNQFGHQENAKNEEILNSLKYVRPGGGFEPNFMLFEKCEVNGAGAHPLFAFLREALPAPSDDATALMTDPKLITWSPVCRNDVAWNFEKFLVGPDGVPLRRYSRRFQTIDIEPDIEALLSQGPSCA
For `CC(C)NC[C@H](O)c1ccc(O)c(O)c1`, the Potency result is “inactive”. As to `CNCCC(Oc1ccc(C(F)(F)F)cc1)c1ccccc1` (stereo not given), the Potency entry was “inactive”.

As to `NC1[C@H]2CN(c3nc4c(cc3F)c(=O)c(C(=O)O)cn4-c3ccc(F)cc3F)C[C@@H]12` (stereo not given in full), the Potency result is “inactive”. In the case of `CSc1ccc2c(c1)N(CCC1CCCCN1C)c1ccccc1S2` (stereo not given), the Potency entry was “inactive”.

On to `CCCn1cnc2c1c(=O)n(CCCCC(C)=O)c(=O)n2C`, for which the Potency result was “inactive”.

Regarding `CCN(CC)CCNC(=O)c1c(C)[nH]c(/C=C2\C(=O)Nc3ccc(F)cc32)c1C`, the Potency result is “inactive”.

For the molecule `COC(=O)C1=C(C)NC(C)=C(C(=O)OC)C1c1ccccc1[N+](=O)[O-]`, the Potency entry was “inactive”.

As to `CC1=C(/C=C/C(C)=C/C=C/C(C)=C/C(=O)O)C(C)(C)CCC1`, the Potency result was “inactive”. In the case of `CC(CN(C)C)CN1c2ccccc2CCc2ccccc21` (stereo not given), the Potency entry was “inactive”. In the case of `CN(C)CCC=C1c2ccccc2CCc2ccccc21`, the Potency entry is “inactive”. With `CC(=O)c1ccc2c(c1)N(CCCN(C)C)c1ccccc1S2`, the Potency entry is “inactive”. As to `CC1=C(CC(=O)O)c2cc(F)ccc2/C1=C\c1ccc(S(C)(=O)=O)cc1`, the Potency result was “inactive”. Consider `OCCN1CCN(CCCN2c3ccccc3Sc3ccc(Cl)cc32)CC1`, for which the Potency result is “inactive”.

With `CN(C)CCOC(C)(c1ccccc1)c1ccccn1` (stereo not given), the Potency result was “inactive”. Regarding `C[C@H](NC(CCc1ccccc1)C(=O)O)C(=O)N1CCC[C@H]1C(=O)O` (stereo not given in full), the Potency result was “inactive”.

With `Nc1ncnc2c1ncn2[C@@H]1O[C@H](CO)[C@@H](O)[C@H]1O`, the Potency entry is “inactive”. Take `CC1=C(CC(=O)O)c2cc(F)ccc2/C1=C\c1ccc(S(C)=O)cc1` (stereo not given): the Potency result is “inactive”.

Turning to `CNCC(O)c1ccc(O)c(O)c1` (stereo not given), the Potency result is “inactive”.

Consider `O=C1NC(=O)[C@@]2(CCOc3ccc(F)cc32)N1`, for which the Potency result is “inactive”.

Regarding `C[C@H]1O[C@@H](n2cc(F)c(=O)[nH]c2=O)[C@H](O)[C@@H]1O`, the Potency entry is “inactive”.

Turning to `Nc1cc(=O)[nH]c(N)n1`, the Potency result is “inactive”.

In the case of `N=c1c[n+](N2CCOCC2)[n-]o1`, the Potency entry was “inactive”.

On to `C=Cc1c(C)c2cc3[nH]c(cc4nc(cc5nc(cc1[nH]2)C(C)=C5CCC(=O)O)C(CCC(=O)O)=C4C)c(C)c3C=C`, for which the Potency entry was “inactive”. Still for that read-out and setting: under `O=C1N=C(O)CN1/N=C/c1ccc(-c2ccc([N+](=O)[O-])cc2)o1` stands “inactive”; under `CCN(CC)CCOC(=O)C1(C2CCCCC2)CCCCC1`, “inactive”; under `CC(C)C(=O)c1c(C(C)C)nn2ccccc12`, “inactive”. Turning to `CNCCCC1c2ccccc2C=Cc2ccccc21`, the Potency result was “inactive”.

Take `O=C1O[C@H]([C@@H](O)CO)C(O)=C1O`: the Potency result is “inactive”. Still for that read-out and setting: the same measure for `CC12CCC(CC1)C(C)(C)O2`: “inactive”; for `C[C@]12C[C@H](O)[C@H]3[C@@H](CCC4=CC(=O)CC[C@@]43C)[C@@H]1CC[C@@H]2C(=O)CO`: “inactive”; for `CSc1ccc2c(c1)C(N1CCN(C)CC1)Cc1ccccc1S2` (stereo not given): “inactive”. In the case of `C[C@](N)(Cc1ccc(O)cc1)C(=O)O`, the Potency entry was “inactive”.

For the origin of these results see PubChem BioAssay (NCATS).
